From paper PMC10812921, “Transcriptional Coactivator BOB1 (OBF1, OCA-B) Modulates the Specificity of DNA Recognition by the POU-Domain Factors OCT1 and OCT2 in a Monomeric Configuration”

Key:
POU1 (OCT1 POU domain) = POU1 (OCT1 POU domain) (human, UniProt P14859 260-458); experiment: EMSA-SELEX-seq; no BOB1; 20 mM Tris-HCl pH 7.6, 140 mM NaCl, 10% glycerol, 0.5 mM EDTA, 0.05% Triton X-100, 0.1 mg/mL BSA, 0.1 mg/mL poly(dI-dC), 5 mM DTT, room temperature, 20 min; high values mean tight binding; conditions: protein: recombinant; dsDNA, one strand shown
Outline: (§1)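 Binding preference is the percentage of sequenced 8-mers matching a motif pattern. Tagged POU-domain proteins expressed in E. coli BL21 were purified under denaturing conditions and renatured. For binding, 30 ng protein met 300 ng of a PCR-amplified double-stranded random 35-nt library, with or without 28 ng coactivator protein, in 20 μL Tris–HCl pH 7.6 binding buffer for 20 min at RT. Complex bands were cut from native 6% PAGE, eluted and PCR-amplified over four rounds, then Illumina-sequenced.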

POU2 (OCT2 POU domain) = target: T1, POU2 (OCT2 POU domain) (human, UniProt P09086 175-386); experiment: as above; conditions: protein: recombinant; dsDNA, one strand shown
T1 sequence: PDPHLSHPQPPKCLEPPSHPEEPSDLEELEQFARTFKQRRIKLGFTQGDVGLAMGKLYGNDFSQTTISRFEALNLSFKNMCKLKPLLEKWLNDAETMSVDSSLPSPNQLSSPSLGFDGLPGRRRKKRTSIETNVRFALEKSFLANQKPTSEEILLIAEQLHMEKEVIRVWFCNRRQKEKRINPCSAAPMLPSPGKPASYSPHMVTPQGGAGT
Outline: as §1

[1] = target: POU1 (OCT1 POU domain);BOB1 (OBF1, OCA-B) (human;human, UniProt P14859;Q16633 260-458;1-256, |); experiment: EMSA-SELEX-seq; with BOB1 (ternary complex band); 20 mM Tris-HCl pH 7.6, 140 mM NaCl, 10% glycerol, 0.5 mM EDTA, 0.05% Triton X-100, 0.1 mg/mL BSA, 0.1 mg/mL poly(dI-dC), 5 mM DTT, room temperature, 20 min; high values mean tight binding; conditions: protein: recombinant;recombinant; copies: 1;1; dsDNA, one strand shown
Outline: as §1

[2] = target: T2, POU2 (OCT2 POU domain);BOB1 (OBF1, OCA-B) (human;human, UniProt P09086;Q16633 175-386;1-256, |); experiment: as above; conditions: protein: recombinant;recombinant; copies: 1;1; dsDNA, one strand shown
T2 sequence 1: T1 sequence
T2 sequence 2: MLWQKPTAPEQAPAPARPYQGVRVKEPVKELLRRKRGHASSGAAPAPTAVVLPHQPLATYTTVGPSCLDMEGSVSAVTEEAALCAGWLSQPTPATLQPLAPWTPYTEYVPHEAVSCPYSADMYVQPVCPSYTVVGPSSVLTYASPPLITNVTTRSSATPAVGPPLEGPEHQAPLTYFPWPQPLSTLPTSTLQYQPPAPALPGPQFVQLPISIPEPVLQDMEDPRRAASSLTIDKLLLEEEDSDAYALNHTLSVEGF
Outline: as §1

Sequence of POU1 (OCT1 POU domain) (P14859 260-458): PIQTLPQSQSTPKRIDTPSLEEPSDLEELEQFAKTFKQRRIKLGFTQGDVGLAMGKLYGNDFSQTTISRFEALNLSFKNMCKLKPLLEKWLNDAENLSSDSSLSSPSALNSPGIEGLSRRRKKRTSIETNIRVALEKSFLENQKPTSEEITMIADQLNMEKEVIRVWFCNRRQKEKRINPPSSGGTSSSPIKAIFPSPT

Sequence | binding signal (POU1 (OCT1 POU domain)) | binding signal (POU2 (OCT2 POU domain)) | binding signal [1] | binding signal [2]
ACAATAAC | 0.0248 % of ANNNNAAN 8-mers | 0.0259 % of ANNNNAAN 8-mers | 0.0211 % of ANNNNAAN 8-mers | 0.0248 % of ANNNNAAN 8-mers
AATGTAAT | 0.169 % of ANNNNAAN 8-mers | 0.181 % of ANNNNAAN 8-mers | 0.109 % of ANNNNAAN 8-mers | 0.137 % of ANNNNAAN 8-mers
AATTCAAA | 0.373 % of ANNNNAAN 8-mers | 0.292 % of ANNNNAAN 8-mers | 0.438 % of ANNNNAAN 8-mers | 0.4 % of ANNNNAAN 8-mers
ACAAAAAG | 0.0549 % of ANNNNAAN 8-mers | 0.0489 % of ANNNNAAN 8-mers | 0.0683 % of ANNNNAAN 8-mers | 0.0429 % of ANNNNAAN 8-mers
ACTACAAT | 0.0309 % of ANNNNAAN 8-mers | 0.0282 % of ANNNNAAN 8-mers | 0.0285 % of ANNNNAAN 8-mers | 0.0338 % of ANNNNAAN 8-mers
ATCCGAAC | 0.0217 % of ANNNNAAN 8-mers | 0.0219 % of ANNNNAAN 8-mers | 0.0238 % of ANNNNAAN 8-mers | 0.0198 % of ANNNNAAN 8-mers
ATTGTAAA | 0.116 % of ANNNNAAN 8-mers | 0.106 % of ANNNNAAN 8-mers | 0.144 % of ANNNNAAN 8-mers | 0.0925 % of ANNNNAAN 8-mers
ACTCCAAG | 0.0191 % of ANNNNAAN 8-mers | 0.0196 % of ANNNNAAN 8-mers | 0.0195 % of ANNNNAAN 8-mers | 0.0124 % of ANNNNAAN 8-mers
AAATTAAC | 0.334 % of ANNNNAAN 8-mers | 0.33 % of ANNNNAAN 8-mers | 0.188 % of ANNNNAAN 8-mers | 0.196 % of ANNNNAAN 8-mers
ATCCTAAG | 0.0324 % of ANNNNAAN 8-mers | 0.0299 % of ANNNNAAN 8-mers | 0.0312 % of ANNNNAAN 8-mers | 0.0405 % of ANNNNAAN 8-mers
ATCGAAAA | 0.0511 % of ANNNNAAN 8-mers | 0.0564 % of ANNNNAAN 8-mers | 0.0441 % of ANNNNAAN 8-mers | 0.0454 % of ANNNNAAN 8-mers
AAAGGAAA | 0.103 % of ANNNNAAN 8-mers | 0.0903 % of ANNNNAAN 8-mers | 0.144 % of ANNNNAAN 8-mers | 0.0933 % of ANNNNAAN 8-mers
ACTAGAAG | 0.0229 % of ANNNNAAN 8-mers | 0.0316 % of ANNNNAAN 8-mers | 0.03 % of ANNNNAAN 8-mers | 0.0231 % of ANNNNAAN 8-mers
ACCTTAAT | 0.0629 % of ANNNNAAN 8-mers | 0.0679 % of ANNNNAAN 8-mers | 0.0418 % of ANNNNAAN 8-mers | 0.0545 % of ANNNNAAN 8-mers
AACATAAT | 0.134 % of ANNNNAAN 8-mers | 0.174 % of ANNNNAAN 8-mers | 0.0515 % of ANNNNAAN 8-mers | 0.071 % of ANNNNAAN 8-mers
ACGATAAT | 0.0896 % of ANNNNAAN 8-mers | 0.123 % of ANNNNAAN 8-mers | 0.0535 % of ANNNNAAN 8-mers | 0.085 % of ANNNNAAN 8-mers
ATTATAAC | 0.0713 % of ANNNNAAN 8-mers | 0.113 % of ANNNNAAN 8-mers | 0.0581 % of ANNNNAAN 8-mers | 0.057 % of ANNNNAAN 8-mers
AAATGAAA | 0.15 % of ANNNNAAN 8-mers | 0.133 % of ANNNNAAN 8-mers | 0.21 % of ANNNNAAN 8-mers | 0.147 % of ANNNNAAN 8-mers
AGTGAAAT | 0.138 % of ANNNNAAN 8-mers | 0.124 % of ANNNNAAN 8-mers | 0.196 % of ANNNNAAN 8-mers | 0.121 % of ANNNNAAN 8-mers
AATGCAAG | 0.0671 % of ANNNNAAN 8-mers | 0.0512 % of ANNNNAAN 8-mers | 0.0749 % of ANNNNAAN 8-mers | 0.0644 % of ANNNNAAN 8-mers
AGTACAAT | 0.0416 % of ANNNNAAN 8-mers | 0.0426 % of ANNNNAAN 8-mers | 0.0386 % of ANNNNAAN 8-mers | 0.0462 % of ANNNNAAN 8-mers
ATTGGAAC | 0.0313 % of ANNNNAAN 8-mers | 0.0426 % of ANNNNAAN 8-mers | 0.0304 % of ANNNNAAN 8-mers | 0.0388 % of ANNNNAAN 8-mers
AATCGAAC | 0.0366 % of ANNNNAAN 8-mers | 0.0334 % of ANNNNAAN 8-mers | 0.0347 % of ANNNNAAN 8-mers | 0.0512 % of ANNNNAAN 8-mers
ACCAGAAA | 0.029 % of ANNNNAAN 8-mers | 0.0242 % of ANNNNAAN 8-mers | 0.0254 % of ANNNNAAN 8-mers | 0.0157 % of ANNNNAAN 8-mers
AGTGGAAA | 0.0542 % of ANNNNAAN 8-mers | 0.0512 % of ANNNNAAN 8-mers | 0.0718 % of ANNNNAAN 8-mers | 0.052 % of ANNNNAAN 8-mers
AAGTCAAA | 0.141 % of ANNNNAAN 8-mers | 0.113 % of ANNNNAAN 8-mers | 0.258 % of ANNNNAAN 8-mers | 0.165 % of ANNNNAAN 8-mers
AAGGGAAA | 0.196 % of ANNNNAAN 8-mers | 0.146 % of ANNNNAAN 8-mers | 0.255 % of ANNNNAAN 8-mers | 0.136 % of ANNNNAAN 8-mers
AGGGTAAC | 0.0339 % of ANNNNAAN 8-mers | 0.0328 % of ANNNNAAN 8-mers | 0.0343 % of ANNNNAAN 8-mers | 0.0322 % of ANNNNAAN 8-mers
AGTAAAAG | 0.061 % of ANNNNAAN 8-mers | 0.0662 % of ANNNNAAN 8-mers | 0.0913 % of ANNNNAAN 8-mers | 0.0578 % of ANNNNAAN 8-mers
ACATTAAG | 0.095 % of ANNNNAAN 8-mers | 0.0875 % of ANNNNAAN 8-mers | 0.0539 % of ANNNNAAN 8-mers | 0.0487 % of ANNNNAAN 8-mers
